# Source: the supplement of paper PMC10037445
# The full ranking holds about 2,900 compounds; the median of “NF-kB SEAP reporter activity, fold change vs agonist alone” is about 0.99, and the highest 2% start at about 2.6. For the sample, the highest values were picked, then their nearest neighbours and some compounds at random.
# Columns and labels:
# [1] = system: RAW-Dual; assay: NF-kB SEAP reporter activity, fold change vs agonist alone; higher = enhanced NF-kB activity
# Summary of the method: (§1)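 RAW-Dual macrophages were seeded in DMEM at 50,000 cells/well in 384-well plates, given 50 nL of library stock by pin tool, and given a PRR agonist 1 h later. Plates were held at 37 °C, 5% CO2 for 20 hours, after which supernatant was read for IRF by QuantiLuc luminescence and for NF-κB by QuantiBlue absorbance at 620 nm. Reporter activity is expressed as fold change over wells that received agonist alone. A well was called cytotoxic when IncuCyte confluency fell below 70% of agonist controls in both mask sets.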
# [2] = system: RAW-Dual; assay: NF-kB SEAP reporter activity, fold change vs agonist alone; cytotoxicity flag (confluency mask): not cytotoxic; higher = enhanced NF-kB activity
# Summary of the method: as §1
# [3] = system: RAW-Dual; assay: NF-kB SEAP reporter activity, fold change vs agonist alone; cytotoxicity flag (confluency mask): cytotoxic (confluency <70% of control); higher = enhanced NF-kB activity
# Summary of the method: as §1
# [4] = library stock concentration (final ~1000-fold dilution): 10 mM, cytotoxicity flag (confluency mask): not cytotoxic, agonist: Imiquimod (TLR7) […]
# [5] = library stock concentration (final ~1000-fold dilution): 10 mM, cytotoxicity flag (confluency mask): not cytotoxic, agonist: MPLA (TLR4) […]
# [6] = agonist: ODN 1826 (TLR9) 0.5 ug/mL
# [7] = agonist: Pam2CSK4 (TLR2/6) 0.1 ug/mL
# [8] = agonist: Pam3CSK4 (TLR2/1) 0.1 ug/mL
# [9] = library stock concentration (final ~1000-fold dilution): 10 mM, cytotoxicity flag (confluency mask): cytotoxic (confluency <70% of control), agonist: Imiquimod (TLR7) […]
# [10] = library stock concentration (final ~1000-fold dilution): 10 mM, cytotoxicity flag (confluency mask): cytotoxic (confluency <70% of control), agonist: MPLA (TLR4) […]
compound,measurement,setting,value
O=C(OC1OC2COC(=O)c3cc(O)c(O)c(O)c3-c3c(cc(O)c(O)c3O)C(=O)OC(C2O)C1O)c1cc(O)c(O)c(O)c1 (stereo not drawn),NF-kB SEAP reporter activity,[1]; [4],0.783
same,NF-kB SEAP reporter activity,[1]; [5],1.08
O=C(OC1OC2COC(=O)c3cc(O)c(O)c(O)c3-c3c(cc(O)c(O)c3O)C(=O)OC(C2O)C1O)c1cc(O)c(O)c(O)c1 (stereo not drawn) (library stock concentration (final ~1000-fold dilution): 10 mM),NF-kB SEAP reporter activity,[2]; agonist: LPS (TLR4) 0.1 ug/mL,1.34
same,NF-kB SEAP reporter activity,[2]; [6],0.874
same,NF-kB SEAP reporter activity,[2]; [7],0.809
same,NF-kB SEAP reporter activity,[2]; [8],0.393
C=C1c2cccc(O)c2C(=O)C2=C(O)C3(O)C(=O)C(C(N)=O)=C(O)C(N(C)C)C3C(O)C12.Cl (stereo not drawn),NF-kB SEAP reporter activity,"[1]; library stock concentration (final ~1000-fold dilution): 10 mM water, cytotoxicity flag (confluency mask): not cytotoxic, agonist: Imiquimod (TLR7) […]",0.915
same,NF-kB SEAP reporter activity,"[1]; library stock concentration (final ~1000-fold dilution): 10 mM water, cytotoxicity flag (confluency mask): not cytotoxic, agonist: MPLA (TLR4) […]",1.08
C=C1c2cccc(O)c2C(=O)C2=C(O)C3(O)C(=O)C(C(N)=O)=C(O)C(N(C)C)C3C(O)C12.Cl (stereo not drawn) (library stock concentration (final ~1000-fold dilution): 10 mM water),NF-kB SEAP reporter activity,[2]; agonist: LPS (TLR4) 0.1 ug/mL,1.12
same,NF-kB SEAP reporter activity,[2]; [6],1.14
same,NF-kB SEAP reporter activity,[2]; [7],1.26
same,NF-kB SEAP reporter activity,[2]; [8],1.05
Fc1ccc2c(/C=C/c3nnn[nH]3)c[nH]c2c1 (library stock concentration (final ~1000-fold dilution): 10 mM),NF-kB SEAP reporter activity,[2]; agonist: LPS (TLR4) 0.1 ug/mL,1.11
same,NF-kB SEAP reporter activity,[2]; [6],0.894
same,NF-kB SEAP reporter activity,[2]; [7],0.966
same,NF-kB SEAP reporter activity,[2]; [8],1.14
Fc1ccc2c(/C=C/c3nnn[nH]3)c[nH]c2c1,NF-kB SEAP reporter activity,[1]; [4],0.885
same,NF-kB SEAP reporter activity,[1]; [5],1.05
C/C1=C/CC[C@@]2(C)O[C@@H]2[C@H]2OC(=O)[C@H](CN(C)C)[C@@H]2CC1 (library stock concentration (final ~1000-fold dilution): 10 mM),NF-kB SEAP reporter activity,[2]; agonist: LPS (TLR4) 0.1 ug/mL,0.302
same,NF-kB SEAP reporter activity,[2]; [6],0.185
same,NF-kB SEAP reporter activity,[2]; [7],0.197
same,NF-kB SEAP reporter activity,[2]; [8],0.151
C/C1=C/CC[C@@]2(C)O[C@@H]2[C@H]2OC(=O)[C@H](CN(C)C)[C@@H]2CC1,NF-kB SEAP reporter activity,[1]; [4],0.137
same,NF-kB SEAP reporter activity,[1]; [5],0.246
O=C(CCCCCCNC(=O)c1cnc(N(c2ccccc2)c2ccccc2Cl)nc1)NO (library stock concentration (final ~1000-fold dilution): 10 mM),NF-kB SEAP reporter activity,[3]; agonist: LPS (TLR4) 0.1 ug/mL,4.23
same,NF-kB SEAP reporter activity,[3]; [6],2.1
same,NF-kB SEAP reporter activity,[3]; [7],0.586
same,NF-kB SEAP reporter activity,[3]; [8],1.47
O=C(N/N=C/c1ccc(O)c(O)c1)c1cc2ccccc2cc1O (library stock concentration (final ~1000-fold dilution): 10 mM),NF-kB SEAP reporter activity,[2]; agonist: LPS (TLR4) 0.1 ug/mL,0.616
same,NF-kB SEAP reporter activity,[2]; [6],0.257
same,NF-kB SEAP reporter activity,[2]; [7],0.16
same,NF-kB SEAP reporter activity,[2]; [8],0.192
O=C(NO)c1cccc(C(=O)NCCc2ccccc2)c1 (library stock concentration (final ~1000-fold dilution): 10 mM),NF-kB SEAP reporter activity,[2]; agonist: LPS (TLR4) 0.1 ug/mL,0.989
same,NF-kB SEAP reporter activity,[2]; [6],1.12
same,NF-kB SEAP reporter activity,[2]; [7],0.864
same,NF-kB SEAP reporter activity,[2]; [8],0.709
O=C(CCCCCCNC(=O)c1cnc(N(c2ccccc2)c2ccccc2)nc1)NO (library stock concentration (final ~1000-fold dilution): 10 mM),NF-kB SEAP reporter activity,[3]; agonist: LPS (TLR4) 0.1 ug/mL,4.12
same,NF-kB SEAP reporter activity,[3]; [6],1.3
same,NF-kB SEAP reporter activity,[3]; [7],0.825
same,NF-kB SEAP reporter activity,[3]; [8],1.08
O=C(CCCCCCC(=O)N/N=C/c1ccc(N(c2ccccc2)c2ccccc2)cc1)NO,NF-kB SEAP reporter activity,[1]; [9],1.77
same,NF-kB SEAP reporter activity,[1]; [10],2.3
CN(C)c1ccc(C(=O)NCCCCCCC(=O)NO)cc1 (library stock concentration (final ~1000-fold dilution): 10 mM),NF-kB SEAP reporter activity,[3]; agonist: LPS (TLR4) 0.1 ug/mL,4.72
same,NF-kB SEAP reporter activity,[3]; [6],2.78
same,NF-kB SEAP reporter activity,[3]; [7],1.17
same,NF-kB SEAP reporter activity,[3]; [8],2.01
O=C(NO)c1cccc(C(=O)NCCc2ccccc2)c1,NF-kB SEAP reporter activity,[1]; [4],1.05
same,NF-kB SEAP reporter activity,[1]; [5],1.05
CN(C)c1ccc(C(=O)NCCCCCCC(=O)NO)cc1,NF-kB SEAP reporter activity,[1]; [9],2.83
same,NF-kB SEAP reporter activity,[1]; [10],2.64
O=C(CCCCCCC(=O)N/N=C/c1ccc(N(c2ccccc2)c2ccccc2)cc1)NO (library stock concentration (final ~1000-fold dilution): 10 mM),NF-kB SEAP reporter activity,[3]; agonist: LPS (TLR4) 0.1 ug/mL,5.47
same,NF-kB SEAP reporter activity,[3]; [6],2.71
same,NF-kB SEAP reporter activity,[3]; [7],1.09
same,NF-kB SEAP reporter activity,[3]; [8],1.61
CCOC(=O)NCCCC(=O)NCCc1ccccc1,NF-kB SEAP reporter activity,[1]; [4],0.961
same,NF-kB SEAP reporter activity,[1]; [5],0.985
CN(C)CCCNC(=O)c1ccc(-c2cc(O)c3ncccc3c2)cc1 (library stock concentration (final ~1000-fold dilution): 10 mM),NF-kB SEAP reporter activity,[2]; agonist: LPS (TLR4) 0.1 ug/mL,0.881
same,NF-kB SEAP reporter activity,[2]; [6],1.38
same,NF-kB SEAP reporter activity,[2]; [7],1.13
same,NF-kB SEAP reporter activity,[2]; [8],1.34
CCN(CC)CCNC(=O)c1ccc(N)cc1.Cl (library stock concentration (final ~1000-fold dilution): 10 mM),NF-kB SEAP reporter activity,[2]; agonist: LPS (TLR4) 0.1 ug/mL,0.999
same,NF-kB SEAP reporter activity,[2]; [6],1.02
same,NF-kB SEAP reporter activity,[2]; [7],0.923
same,NF-kB SEAP reporter activity,[2]; [8],1.04
CCOC(=O)NCCCC(=O)NCCc1ccccc1 (library stock concentration (final ~1000-fold dilution): 10 mM),NF-kB SEAP reporter activity,[2]; agonist: LPS (TLR4) 0.1 ug/mL,1.31
same,NF-kB SEAP reporter activity,[2]; [6],0.995
same,NF-kB SEAP reporter activity,[2]; [7],1.17
same,NF-kB SEAP reporter activity,[2]; [8],1.06
CCN(CC)CCNC(=O)c1ccc(N)cc1.Cl,NF-kB SEAP reporter activity,[1]; [4],0.94
same,NF-kB SEAP reporter activity,[1]; [5],1.05
O=C(N/N=C/c1ccc(O)c(O)c1)c1cc2ccccc2cc1O,NF-kB SEAP reporter activity,[1]; [4],0.605
same,NF-kB SEAP reporter activity,[1]; [5],0.843
O=C(CCCCCCNC(=O)c1cnc(N(c2ccccc2)c2ccccc2Cl)nc1)NO,NF-kB SEAP reporter activity,[1]; [9],1.51
same,NF-kB SEAP reporter activity,[1]; [10],2.19
O=C(CCCCCCNC(=O)c1cnc(N(c2ccccc2)c2ccccc2)nc1)NO,NF-kB SEAP reporter activity,[1]; [9],1.12
same,NF-kB SEAP reporter activity,[1]; [10],2.14
CN(C)CCCNC(=O)c1ccc(-c2cc(O)c3ncccc3c2)cc1,NF-kB SEAP reporter activity,[1]; [4],1.08
same,NF-kB SEAP reporter activity,[1]; [5],1
